In PubChem BioAssay (EPA / NIEHS):
Inconclusive results are not listed. More than one record can exist for a structure, and the calls need not agree. Calls of active or inactive are those of the source. How the source made its calls, unless noted: active means hit-call score of the fitted dose curve at least 0.9, where 1 is the maximum; inconclusive means response in the unintended direction; inactive means score below 0.9.

Tests used:
[1] = molecular target: human CYP2B6, CYP2B6 (gene 1555) (UniProt P20813); experiment: NVS_ADME_hCYP2B6: NovaScreen (NVS) CYP450-related Enzyme Activity (ADME) Assay for human CYP2B6 (AID 2283101)
Chain of human CYP2B6, CYP2B6 (gene 1555) (P20813 whole entry, looked up): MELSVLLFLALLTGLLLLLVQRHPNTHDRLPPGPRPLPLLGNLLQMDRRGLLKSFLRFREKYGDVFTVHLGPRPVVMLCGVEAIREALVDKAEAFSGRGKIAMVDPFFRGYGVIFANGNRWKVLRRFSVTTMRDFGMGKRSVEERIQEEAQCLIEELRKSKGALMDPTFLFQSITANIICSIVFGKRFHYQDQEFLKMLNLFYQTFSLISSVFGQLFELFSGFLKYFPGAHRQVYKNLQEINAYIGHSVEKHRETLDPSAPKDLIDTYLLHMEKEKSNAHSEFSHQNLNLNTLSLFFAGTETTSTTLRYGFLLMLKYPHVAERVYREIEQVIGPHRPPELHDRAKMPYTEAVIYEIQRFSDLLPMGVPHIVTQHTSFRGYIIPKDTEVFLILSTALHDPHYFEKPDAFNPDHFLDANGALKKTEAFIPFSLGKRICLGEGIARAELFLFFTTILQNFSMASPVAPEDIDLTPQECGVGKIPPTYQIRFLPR
Outline: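 Fluorescence-based enzyme activity of recombinant human CYP2B6, measured 1 h post-dose against acetonitrile vehicle baseline. Screened at a single concentration of 10 uM in duplicate before concentration-response follow-up.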

[2] = molecular target: Cytochrome P450 2C18 (Homo sapiens) (UniProt P33260); experiment: NVS_ADME_hCYP2C18: NovaScreen (NVS) CYP450-related Enzyme Activity (ADME) Assay for human CYP2C18 (AID 2283103; active means hit-call score of the fitted dose curve at least 0.9, where 1 is the maximum; inactive means score below 0.9)
Chain of Cytochrome P450 2C18 (Homo sapiens) (P33260 whole entry, looked up): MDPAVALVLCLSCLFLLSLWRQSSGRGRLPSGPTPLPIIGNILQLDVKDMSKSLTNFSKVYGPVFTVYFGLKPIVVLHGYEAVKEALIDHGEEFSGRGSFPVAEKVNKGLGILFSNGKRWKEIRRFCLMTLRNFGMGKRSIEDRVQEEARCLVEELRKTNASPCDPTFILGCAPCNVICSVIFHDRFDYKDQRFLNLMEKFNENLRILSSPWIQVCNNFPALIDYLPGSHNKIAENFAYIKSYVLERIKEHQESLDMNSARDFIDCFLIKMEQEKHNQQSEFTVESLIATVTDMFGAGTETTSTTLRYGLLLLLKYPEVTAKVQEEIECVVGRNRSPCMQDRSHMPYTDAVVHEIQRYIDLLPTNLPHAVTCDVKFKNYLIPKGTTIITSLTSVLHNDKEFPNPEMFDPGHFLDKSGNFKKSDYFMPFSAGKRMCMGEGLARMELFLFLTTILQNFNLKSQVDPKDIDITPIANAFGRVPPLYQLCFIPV
Outline: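 Cell-free recombinant human CYP2C18 with fluorogenic substrate; fluorescence intensity read 0.5 h after dosing. Single-point screen at 10 uM in duplicate, then concentration-response up to 20 uM; loss of signal fitted against acetonitrile baseline.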

[3] = molecular target: human CYP2J2, CYP2J2 (gene 1573) (UniProt P51589); experiment: NVS_ADME_hCYP2J2: NovaScreen (NVS) CYP450-related Enzyme Activity (ADME) Assay for human CYP2J2 (AID 2283106)
Chain of human CYP2J2, CYP2J2 (gene 1573) (P51589 whole entry, looked up): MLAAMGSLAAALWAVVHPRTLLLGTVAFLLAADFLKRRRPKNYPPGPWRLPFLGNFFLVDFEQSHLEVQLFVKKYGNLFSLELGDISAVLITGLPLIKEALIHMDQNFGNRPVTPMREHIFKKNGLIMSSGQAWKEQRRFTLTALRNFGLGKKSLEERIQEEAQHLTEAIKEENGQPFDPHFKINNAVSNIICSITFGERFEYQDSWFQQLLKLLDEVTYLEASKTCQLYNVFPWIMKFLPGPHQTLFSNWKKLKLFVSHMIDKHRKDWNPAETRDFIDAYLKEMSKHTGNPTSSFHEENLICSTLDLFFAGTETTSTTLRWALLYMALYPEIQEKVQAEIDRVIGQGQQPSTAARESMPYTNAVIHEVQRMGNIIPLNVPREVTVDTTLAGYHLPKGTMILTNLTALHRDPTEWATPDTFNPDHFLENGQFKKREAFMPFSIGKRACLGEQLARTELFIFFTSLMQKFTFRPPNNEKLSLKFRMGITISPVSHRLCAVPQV
Outline: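 Cell-free assay of recombinant CYP2J2 with a fluorogenic substrate, read 1 h after dosing; loss of signal versus acetonitrile. Primary screen at 10 uM in duplicate, then concentration-response up to 20 uM for chemicals passing threshold (e.g., 30% inhibition).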

[4] = molecular target: human CYP2C9, CYP2C9 (gene 1559) (UniProt P11712); experiment: NVS_ADME_hCYP2C9: NovaScreen (NVS) CYP450-related Enzyme Activity (ADME) Assay for human CYP2C9 (AID 2283108)
Chain of human CYP2C9, CYP2C9 (gene 1559) (P11712 whole entry, looked up): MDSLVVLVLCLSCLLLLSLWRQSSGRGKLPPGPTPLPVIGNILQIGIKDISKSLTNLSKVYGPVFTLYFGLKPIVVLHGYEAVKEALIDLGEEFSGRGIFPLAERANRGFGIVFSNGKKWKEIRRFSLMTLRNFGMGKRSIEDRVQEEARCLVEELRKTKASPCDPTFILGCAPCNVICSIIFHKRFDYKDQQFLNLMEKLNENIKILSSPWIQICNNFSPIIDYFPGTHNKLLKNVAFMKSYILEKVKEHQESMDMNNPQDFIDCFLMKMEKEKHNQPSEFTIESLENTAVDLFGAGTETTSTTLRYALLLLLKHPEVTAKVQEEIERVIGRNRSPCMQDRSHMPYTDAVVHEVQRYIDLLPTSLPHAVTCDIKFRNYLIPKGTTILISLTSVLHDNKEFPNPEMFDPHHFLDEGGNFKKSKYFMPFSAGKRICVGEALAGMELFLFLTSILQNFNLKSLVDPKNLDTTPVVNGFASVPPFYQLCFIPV
Outline: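 Fluorescence readout of CYP2C9 activity (SF9-expressed human enzyme) at 0.75 h. The primary screen used 10 uM in duplicate, with concentration-response follow-up for actives; acetonitrile was the negative control.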

[5] = molecular target: Cytochrome P450 3A4 (Homo sapiens) (UniProt P08684); experiment: NVS_ADME_hCYP3A4: NovaScreen (NVS) CYP450-related Enzyme Activity (ADME) Assay for human CYP3A4 (AID 2283110)
Outline: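 Compounds were first screened in duplicate at 10 uM against recombinant CYP3A4 produced in insect cells, then actives were run in concentration series. Enzyme activity was measured by fluorescence after 0.33 hour, with acetonitrile as baseline.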

[6] = molecular target: rat CYP2A1, Cyp2a1 (gene 24894) (UniProt P11711); experiment: NVS_ADME_rCYP2A1: NovaScreen (NVS) CYP450-related Enzyme Activity (ADME) Assay for rat CYP2A1 (AID 2283114; active means hit-call score of the fitted dose curve at least 0.9, where 1 is the maximum; inactive means score below 0.9)
Outline: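 Recombinant rat CYP2A1, cell-free, fluorogenic substrate turnover read by fluorescence intensity 0.75 h after dosing. Primary screen at 10 uM in duplicate; actives rerun as concentration-response up to 20 uM; loss of signal versus acetonitrile control.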

[7] = molecular target: rat CYP2A2, Cyp2a2 (gene 24895) (UniProt P15149); experiment: NVS_ADME_rCYP2A2: NovaScreen (NVS) CYP450-related Enzyme Activity (ADME) Assay for rat CYP2A2 (AID 2283116)
Chain of rat CYP2A2, Cyp2a2 (gene 24895) (P15149 whole entry, looked up): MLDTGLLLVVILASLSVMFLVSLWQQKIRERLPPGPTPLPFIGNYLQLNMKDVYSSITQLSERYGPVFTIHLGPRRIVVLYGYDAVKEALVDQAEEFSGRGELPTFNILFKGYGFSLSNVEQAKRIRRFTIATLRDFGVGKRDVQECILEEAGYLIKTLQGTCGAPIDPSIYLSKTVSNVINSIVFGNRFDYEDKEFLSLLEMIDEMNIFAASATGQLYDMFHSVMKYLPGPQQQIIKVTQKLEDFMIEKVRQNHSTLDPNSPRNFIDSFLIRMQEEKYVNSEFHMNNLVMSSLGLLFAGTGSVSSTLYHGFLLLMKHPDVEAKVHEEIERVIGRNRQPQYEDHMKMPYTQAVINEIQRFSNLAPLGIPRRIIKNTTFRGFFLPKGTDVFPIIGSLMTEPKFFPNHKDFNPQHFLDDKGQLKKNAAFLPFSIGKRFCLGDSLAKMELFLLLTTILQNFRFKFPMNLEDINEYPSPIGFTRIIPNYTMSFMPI
Outline: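 Cell-free recombinant rat CYP2A2 activity with fluorogenic substrate, fluorescence read 0.2 h after dosing. Chemicals screened at 10 uM in duplicate, hits then run in concentration-response up to 20 uM; signal loss versus acetonitrile baseline.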

[8] = system: rat CYP2B1, gene 24300; experiment: NVS_ADME_rCYP2B1: NovaScreen (NVS) CYP450-related Enzyme Activity (ADME) Assay for rat CYP2B1 (AID 2283117)
Outline: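 Recombinant rat CYP2B1 with fluorogenic substrate, read at 0.75 h. Primary screen in duplicate at 10 uM; compounds meeting threshold (e.g., 30% inhibition) re-run in concentration-response up to 20 uM. Fitted against acetonitrile control.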

[9] = molecular target: rat CYP2C11, Cyp2c11 (gene 29277) (UniProt P08683); experiment: NVS_ADME_rCYP2C11: NovaScreen (NVS) CYP450-related Enzyme Activity (ADME) Assay for rat CYP2C11 (AID 2283118)
Outline: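 Cell-free recombinant rat enzyme with fluorescent substrate; readout 0.33 h after dosing, loss of signal versus acetonitrile control. Initial duplicate single-point at 10 uM; actives rerun in concentration series.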

[10] = molecular target: rat CYP2C13, Cyp2c13 (gene 171521) (UniProt P20814); experiment: NVS_ADME_rCYP2C13: NovaScreen (NVS) CYP450-related Enzyme Activity (ADME) Assay for rat CYP2C13 (AID 2283121)
Chain of rat CYP2C13, Cyp2c13 (gene 171521) (P20814 whole entry, looked up): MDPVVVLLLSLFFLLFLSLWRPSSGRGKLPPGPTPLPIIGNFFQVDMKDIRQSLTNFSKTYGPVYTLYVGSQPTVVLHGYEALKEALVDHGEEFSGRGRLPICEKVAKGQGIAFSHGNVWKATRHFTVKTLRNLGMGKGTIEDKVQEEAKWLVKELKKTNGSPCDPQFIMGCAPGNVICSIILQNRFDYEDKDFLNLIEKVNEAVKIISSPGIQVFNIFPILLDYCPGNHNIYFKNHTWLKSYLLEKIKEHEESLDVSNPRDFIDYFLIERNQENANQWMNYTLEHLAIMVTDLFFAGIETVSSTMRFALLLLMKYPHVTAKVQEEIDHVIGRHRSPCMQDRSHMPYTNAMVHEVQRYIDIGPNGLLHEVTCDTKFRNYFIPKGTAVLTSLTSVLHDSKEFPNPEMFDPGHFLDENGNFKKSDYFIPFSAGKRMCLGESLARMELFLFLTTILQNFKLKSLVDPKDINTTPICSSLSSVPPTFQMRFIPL
Outline: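 Recombinant rat CYP2C13 with fluorogenic substrate, 0.75 h cell-free incubation; primary screen in duplicate at 10 uM, actives followed in concentration series. Fluorescence loss relative to acetonitrile control indicates inhibition.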

[11] = molecular target: rat CYP2D1, Cyp2d1 (gene 266684) (UniProt P10633); experiment: NVS_ADME_rCYP2D1: NovaScreen (NVS) CYP450-related Enzyme Activity (ADME) Assay for rat CYP2D1 (AID 2283122)
Chain of rat CYP2D1, Cyp2d1 (gene 266684) (P10633 whole entry, looked up): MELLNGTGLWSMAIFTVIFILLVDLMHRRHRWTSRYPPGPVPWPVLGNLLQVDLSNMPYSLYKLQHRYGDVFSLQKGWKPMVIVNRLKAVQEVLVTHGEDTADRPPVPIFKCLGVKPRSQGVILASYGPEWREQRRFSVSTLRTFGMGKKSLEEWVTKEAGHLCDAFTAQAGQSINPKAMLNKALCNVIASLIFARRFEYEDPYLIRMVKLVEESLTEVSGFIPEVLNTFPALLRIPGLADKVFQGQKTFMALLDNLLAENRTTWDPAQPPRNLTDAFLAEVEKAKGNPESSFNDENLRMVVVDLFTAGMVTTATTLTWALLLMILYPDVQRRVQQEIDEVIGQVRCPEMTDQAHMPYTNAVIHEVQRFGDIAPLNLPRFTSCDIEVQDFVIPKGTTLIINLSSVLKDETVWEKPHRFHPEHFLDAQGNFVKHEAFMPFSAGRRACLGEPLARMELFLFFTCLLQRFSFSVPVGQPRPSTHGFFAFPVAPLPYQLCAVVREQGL
Outline: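 Cell-free fluorescence enzyme-activity assay on extracted rat CYP2D1 protein, read 0.75 h after dosing. Primary screen in duplicate at 10 uM; qualifying chemicals then run in concentration-response to 20 uM max, loss-of-signal versus acetonitrile baseline.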

[12] = molecular target: rat CYP2D2, Cyp2d26 (gene 25053) (UniProt P10634); experiment: NVS_ADME_rCYP2D2: NovaScreen (NVS) CYP450-related Enzyme Activity (ADME) Assay for rat CYP2D2 (AID 2283124)
Chain of rat CYP2D2, Cyp2d26 (gene 25053) (P10634 whole entry, looked up): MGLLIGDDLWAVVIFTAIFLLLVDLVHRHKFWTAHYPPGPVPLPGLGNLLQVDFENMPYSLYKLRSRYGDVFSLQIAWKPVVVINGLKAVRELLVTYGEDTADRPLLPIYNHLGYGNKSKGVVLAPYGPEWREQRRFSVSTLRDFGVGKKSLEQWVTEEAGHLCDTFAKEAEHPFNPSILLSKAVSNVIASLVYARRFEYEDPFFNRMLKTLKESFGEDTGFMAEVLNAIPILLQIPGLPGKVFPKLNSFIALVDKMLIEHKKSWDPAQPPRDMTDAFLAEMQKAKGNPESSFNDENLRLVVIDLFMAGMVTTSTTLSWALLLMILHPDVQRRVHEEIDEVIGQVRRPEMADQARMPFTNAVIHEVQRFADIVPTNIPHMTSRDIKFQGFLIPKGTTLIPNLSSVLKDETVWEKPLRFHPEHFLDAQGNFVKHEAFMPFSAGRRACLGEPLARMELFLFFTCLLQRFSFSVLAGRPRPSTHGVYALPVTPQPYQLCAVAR
Outline: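 Recombinant rat CYP2D2 in a cell-free fluorogenic activity assay, fluorescence read 0.75 h after dosing. Primary screen in duplicate at 10 uM; actives re-run singly in concentration-response to 20 uM, relative to acetonitrile.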

[13] = system: rat CYP3A1, gene 25642; experiment: NVS_ADME_rCYP3A1: NovaScreen (NVS) CYP450-related Enzyme Activity (ADME) Assay for rat CYP3A1 (AID 2283126)
Outline: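 Cell-free recombinant CYP assay with fluorescent substrate, read 0.5 h after dosing. Screened at 10 uM in duplicate, hits at up to 20 uM in concentration-response; loss of signal versus acetonitrile baseline.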

[14] = molecular target: rat CYP3A2, Cyp3a2 (gene 266682) (UniProt P05183); experiment: NVS_ADME_rCYP3A2: NovaScreen (NVS) CYP450-related Enzyme Activity (ADME) Assay for rat CYP3A2 (AID 2283128)
Chain of rat CYP3A2, Cyp3a2 (gene 266682) (P05183 whole entry, looked up): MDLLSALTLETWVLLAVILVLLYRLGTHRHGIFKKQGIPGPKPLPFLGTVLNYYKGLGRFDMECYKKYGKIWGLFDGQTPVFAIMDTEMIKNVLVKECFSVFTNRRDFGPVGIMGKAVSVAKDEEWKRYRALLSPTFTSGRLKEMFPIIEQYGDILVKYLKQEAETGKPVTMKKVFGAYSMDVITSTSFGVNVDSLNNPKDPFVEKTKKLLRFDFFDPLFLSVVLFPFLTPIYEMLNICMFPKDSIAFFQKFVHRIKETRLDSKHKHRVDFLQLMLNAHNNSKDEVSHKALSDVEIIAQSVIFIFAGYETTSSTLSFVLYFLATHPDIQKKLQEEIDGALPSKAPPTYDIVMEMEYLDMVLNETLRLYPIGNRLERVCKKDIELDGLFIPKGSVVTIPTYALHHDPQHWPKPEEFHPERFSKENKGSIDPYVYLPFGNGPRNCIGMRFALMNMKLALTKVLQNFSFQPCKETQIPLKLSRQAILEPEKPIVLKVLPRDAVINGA
Outline: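 Cell-free rat CYP3A2 enzyme assay with fluorescent substrate, read 0.5 h after dosing. Primary duplicate screen at 10 uM; actives run in concentration-response up to 20 uM, relative to acetonitrile baseline.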

[15] = molecular target: human CYP1A2, CYP1A2 (gene 1544) (UniProt P05177); experiment: NVS_ADME_hCYP1A2: NovaScreen (NVS) CYP450-related Enzyme Activity (ADME) Assay for human CYP1A2 (AID 2283102);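 further: potency for inhibition since loss of fluorescence marks reduced CYP1A2 activity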
Chain of human CYP1A2, CYP1A2 (gene 1544) (P05177 whole entry, looked up): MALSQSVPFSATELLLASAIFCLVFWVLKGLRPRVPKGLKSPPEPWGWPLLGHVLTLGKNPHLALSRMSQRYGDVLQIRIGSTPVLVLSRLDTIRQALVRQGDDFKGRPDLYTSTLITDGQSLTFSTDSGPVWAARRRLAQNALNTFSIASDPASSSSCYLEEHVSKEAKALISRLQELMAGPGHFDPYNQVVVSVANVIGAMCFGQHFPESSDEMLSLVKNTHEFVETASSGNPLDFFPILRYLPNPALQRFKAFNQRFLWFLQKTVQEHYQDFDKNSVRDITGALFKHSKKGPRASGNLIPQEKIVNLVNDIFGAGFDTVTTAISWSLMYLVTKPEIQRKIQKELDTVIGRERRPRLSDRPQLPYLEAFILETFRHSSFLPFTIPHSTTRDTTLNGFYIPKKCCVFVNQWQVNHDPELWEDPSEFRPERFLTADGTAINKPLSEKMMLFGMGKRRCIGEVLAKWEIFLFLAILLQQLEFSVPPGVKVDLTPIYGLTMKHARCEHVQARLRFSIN
Outline: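 Recombinant human CYP1A2 from insect cells, cell-free, fluorogenic substrate; read 0.5 h after dosing with loss of fluorescence signal indicating inhibition. Primary screen in duplicate at 10 uM, acetonitrile as negative control.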

[16] = molecular target: human CYP2C8, CYP2C8 (gene 1558) (UniProt P10632); experiment: NVS_ADME_hCYP2C8: NovaScreen (NVS) CYP450-related Enzyme Activity (ADME) Assay for human CYP2C8 (AID 2283104; active means hit-call score of the fitted dose curve at least 0.9, where 1 is the maximum; inactive means score below 0.9)
Outline: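 Recombinant human CYP2C8 with fluorogenic substrate, 0.5 h, fluorescence intensity; signal loss fitted versus acetonitrile. Screened in duplicate at 10 uM, then actives run in concentration-response up to 20 uM.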

[17] = molecular target: human CYP2D6, CYP2D6 (gene 1565) (UniProt P10635); experiment: NVS_ADME_hCYP2D6: NovaScreen (NVS) CYP450-related Enzyme Activity (ADME) Assay for human CYP2D6 (AID 2283107)
Outline: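 Cell-free assay using recombinant human CYP2D6 expressed in insect cells, with a fluorogenic substrate read after 1 h. Primary screen in duplicate at 10 uM; actives followed up in concentration series. Loss of signal fitted relative to acetonitrile.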

[18] = molecular target: rat CYP1A2, Cyp1a2 (gene 24297) (UniProt P04799); experiment: NVS_ADME_rCYP1A2: NovaScreen (NVS) CYP450-related Enzyme Activity (ADME) Assay for rat CYP1A2 (AID 2283115)
Outline: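 Cell-free recombinant rat enzyme with fluorogenic substrate, read by fluorescence intensity 1 hour after dosing. Loss of signal versus acetonitrile negative control; primary screen at 10 uM in duplicate, actives followed in concentration series.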

[19] = system: rat CYP2C6, gene 293989; experiment: NVS_ADME_rCYP2C6: NovaScreen (NVS) CYP450-related Enzyme Activity (ADME) Assay for rat CYP2C6 (AID 2283120)
Outline: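 Cell-free recombinant rat CYP2C6 with fluorogenic substrate, read by fluorescence 1 h after dosing; acetonitrile as negative control. Primary screen at 10 uM in duplicate, actives then in concentration-response up to 20 uM.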

[20] = molecular target: human CYP4F12, CYP4F12 (gene 66002) (UniProt Q9HCS2); experiment: NVS_ADME_hCYP4F12: NovaScreen (NVS) CYP450-related Enzyme Activity (ADME) Assay for human CYP4F12 (AID 2283111)
Outline: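 Cell-free fluorescence assay of recombinant human CYP4F12 activity on a specific substrate, read 0.5 h after dosing. Primary screen in duplicate at 10 uM, then concentration series for actives; loss of signal fitted against acetonitrile negative control.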

Measured: AC50

CC(C)(C)C(O)/C(=C\c1ccc(Cl)cc1Cl)n1cncn1 (stereo not given)
active: [1] 974 nM | [2] 38.6 nM | [3] 2210 nM | [4] 721 nM | [5] 1200 nM | [6] 477 nM | [7] 19.5 nM | [8] 16.4 nM | [9] 369 nM | [10] 281 nM | [11] 603 nM | [12] 837 nM | [13] 631 nM | [14] 669 nM

CCCN(CCOc1c(Cl)cc(Cl)cc1Cl)C(=O)n1ccnc1
active: [1] 124 nM | [15] 616 nM | [2] 588 nM | [16] 1850 nM | [3] 94 nM | [17] 2180 nM | [4] 578 nM | [6] 512 nM | [7] 9.34 nM | [8] 33.8 nM | [9] 76.6 nM | [19] 166 nM | [10] 191 nM | [11] 1220 nM | [12] 159 nM | [13] 549 nM | [14] 1390 nM
inactive: [18]

O=S(=O)(O)C(F)(F)C(F)(F)C(F)(F)C(F)(F)C(F)(F)C(F)(F)C(F)(F)C(F)(F)F
active: [2] 875 nM | [16] 4040 nM | [9] 85.4 nM
inactive: [5] | [7] | [13]

O=C(Nc1ccccc1)Nc1cnns1
active: [15] 3550 nM | [6] 6130 nM | [11] 8700 nM | [12] 4410 nM
inactive: [3] | [18] | [10]

CC1(C)C(C=C(Cl)Cl)C1C(=O)OC(C#N)c1ccc(F)c(Oc2ccccc2)c1 (stereo not given)
active: [4] 10000 nM

CCOC1Oc2ccc(OS(C)(=O)=O)cc2C1(C)C (stereo not given)
inactive: [11]
active: [1] 5430 nM | [2] 5650 nM | [7] 6210 nM | [9] 4180 nM | [10] 7500 nM | [13] 6950 nM

O=S1OCC2C(CO1)C1(Cl)C(Cl)=C(Cl)C2(Cl)C1(Cl)Cl (stereo not given)
active: [1] 4850 nM

CCOCN(C(=O)CCl)c1c(C)cccc1CC
active: [19] 10000 nM

CCC(C)(NC(=O)c1cc(Cl)c(C)c(Cl)c1)C(=O)CCl (stereo not given)
inactive: [10]

O=C1c2ccccc2C(=O)N1SC(Cl)(Cl)Cl
active: [16] 245 nM
inactive: [17]

ClC1C(Cl)C(Cl)C(Cl)C(Cl)C1Cl (stereo not given)
active: [20] 17300 nM

COP(=S)(OC)Oc1ccc(SC)c(C)c1
active: [1] 8760 nM | [15] 2760 nM | [3] 1060 nM | [4] 5540 nM | [6] 5640 nM | [19] 1830 nM

O=C(O)C(F)(F)C(F)(F)C(F)(F)C(F)(F)C(F)(F)C(F)(F)C(F)(F)F
active: [4] 237 nM | [7] 2680 nM
inactive: [2] | [16] | [4] | [20] | [13]

CN1CSC(=S)N(C)C1
active: [1] 10000 nM | [2] 4320 nM | [8] 3900 nM

CNC(=O)CSP(=S)(OC)OC
inactive: [17]
active: [19] 4770 nM | [14] 5060 nM

COC(=O)c1ccccc1S(=O)(=O)NC(=O)Nc1nc(C)nc(OC)n1
inactive: [17]

O=C(NC(=O)c1c(F)cccc1F)Nc1ccc(OC(F)(F)C(F)OC(F)(F)F)c(Cl)c1 (stereo not given)
inactive: [16]
